Screening results from PubChem BioAssay.
FMDV antiviral: antivirals against foot and mouth disease virus | FMDV antiviral cell-based qHTS | Potency, µM (top dose mostly 57.9 µM), without a hit: at the highest dose activity change, negative = inhibition, most hits filed as inhibitors | 1.2% of 410,000 active | AID 1159524; calls by dose curve; tested in HEK293T cells; also: read-out not given here; potency is read from the fitted curve at half-maximal effect; nearly all actives have a fitted effect of over 45% in size
AmpC inh detg: AmpC beta-lactamase inhibition with detergent present | P00811 | AmpC hydrolysis of nitrocefin, absorbance 480 nm, 0.01% Triton | Potency, µM (top dose mostly 114 µM), without a hit: at the top dose activity change, negative = inhibition, most hits filed as inhibitors | 0.041% of 370,000 active | AID 485294;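 also: potency is read from the fitted curve at half-maximal effect; 0% = no-compound wells and -100% = no-enzyme wells; nearly all actives have a fitted effect of over 25% in size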
Target sequence (P00811 whole entry, looked up): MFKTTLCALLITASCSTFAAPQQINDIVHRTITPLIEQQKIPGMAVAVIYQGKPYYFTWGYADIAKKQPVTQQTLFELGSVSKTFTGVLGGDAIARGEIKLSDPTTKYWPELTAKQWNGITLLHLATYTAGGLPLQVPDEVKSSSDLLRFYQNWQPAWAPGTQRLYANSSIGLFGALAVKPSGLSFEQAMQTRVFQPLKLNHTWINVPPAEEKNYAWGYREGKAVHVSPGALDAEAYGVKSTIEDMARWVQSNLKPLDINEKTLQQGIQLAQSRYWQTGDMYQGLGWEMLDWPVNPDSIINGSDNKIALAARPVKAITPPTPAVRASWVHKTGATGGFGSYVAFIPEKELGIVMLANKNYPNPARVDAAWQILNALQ
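AmpC (5.3 nM in the dispensed reagent) in 20 mM phosphate pH 7.0 with 0.01% (detergent screen) or 0.0001% Triton X-100 was preincubated with compounds for 15 min at room temperature. Nitrocefin was then added from an 800 uM solution, and hydrolysis was followed at 480 nm.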
HCV inhibitor: HCV inhibition; Huh7.5.1 HCVcc-Cre infection, luciferase reporter, 44 h; Potency, µM (series often up to 41.8 µM), inactives show at the top dose activity change, negative = inhibition, actives largely listed as inhibitors; 3.4% of 340,000 active; AID 651820; also: potency is read from the fitted curve at half-maximal effect
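Infectious HCVcc-Cre (~0.5 moi) was added to cells just after compound, with cells seeded 4 h earlier at 1,000 per well. Luciferase activity after 44 h culture reported infection; substrate was incubated 15 min at room temperature before reading.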
AmpC inh no detg: inhibitors of E. coli AmpC beta-lactamase without detergent; P00811; AmpC nitrocefin hydrolysis, absorbance 480 nm, 0.0001% Triton; Potency, µM (doses to about 57.1 µM), without a hit: at the highest dose activity change, negative = inhibition, most hits filed as inhibitors; 0.52% of 330,000 active;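 also: potency is read from the fitted curve at half-maximal effect; plate controls were no compound for no effect and no enzyme for full effect; nearly all actives have a fitted effect of over 20% in size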
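AmpC (5.3 nM in the dispensed reagent) in 20 mM phosphate pH 7.0 with 0.01% (detergent screen) or 0.0001% Triton X-100 was preincubated with compounds for 15 min at room temperature. Nitrocefin was then added from an 800 uM solution, and hydrolysis was followed at 480 nm.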
HCMV inh: inhibitors of human cytomegalovirus. HFF cells, HCMV-luciferase reporter, 72 h; stronger effect = lower value. activity change, negative = inhibition, % at 57.5 µM. 4.5% of 410,000 active; in the data active = activity change below about -60%; inconclusive = no clear call, values can overlap the other calls; inactive = above about -39%
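Human foreskin fibroblasts infected with luciferase-reporter HCMV at MOI 1 PFU/cell, compounds at two doses. Luciferase measured 72 h post infection; normalized to buffer-only basal and Salinomycin (10uM) controls.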
Starred values were filed as active, the others as inactive; ? = inconclusive; nt = not tested or not shown; ! = a repeat was not active; [ ] = dose if it differs, or a comment. Most compounds without a hit are left out; they make up all but 7.3% or so of the library. Unless noted, calls follow the shape of the dose curve; as a rule, active = well fitted curve in the direction sought with a large enough effect; inconclusive = small, poorly fitted or top-dose-only effect, or another doubt; inactive = no such curve, though single readings can be large; an effect the other way counts as inactive or inconclusive. Unless noted, % is scaled to controls: 0 for no effect and ±100 for the full control effect.

SMILES	FMDV antiviral	AmpC inh detg	HCV inhibitor	AmpC inh no detg	HCMV inh
COCCN1CCN(C(=O)c2cnn(-c3nccc(-c4ccccc4OC)n3)c2-c2ccco2)CC1	-17%	nt	nt	nt	nt
COc1ccc2c(c1)C(=O)N1[C@H]3c4cc(Cl)ccc4OC[C@@H]3[C@H](c3ccccc3)[C@]1(C)C(=O)N2	-22%	nt	?	-31%	-60*
N#C/C(C(N)=O)=c1/ccc2c(c1)N1C3=C(CCCC3)CC3CCCCC31N=2 (stereo unspecified)	?	-10%	1%	-35%	-68*
Cc1nc2ccc(Br)cn2c1C(=O)N/N=C\c1ccccc1Cl	-12%	?	-7%	4%	-19
COc1ccc(N2CCN(c3cc(C)c4cccc(C)c4n3)CC2)cc1	-9%	7%	-6%	-21%	-74*
COc1nc(-c2ccc(C)cc2)ccc1-c1noc(-c2ccc(C(C)(C)C)cc2)n1	-18%	20%	nt	nt	-3
CC(C)CNC(=O)C1(C)CCCN1Cc1ccc(S(C)(=O)=O)cc1 (stereo unspecified)	-12%	nt	nt	nt	-102*
O=C(Nc1nnc2n1CCS2)c1ccccc1	23%	0%	nt	nt	-68*
Cc1cccc(NC(=O)c2cc(-c3cc(C)cc(C)c3O)n[nH]2)c1	-10%	-12%	11µM*	-46%	?
C[C@]12CCC3C(CC[C@H]4C[C@@H](O)CC[C@]34C)C1CC[C@@]2(O)C(F)(F)F (stereo partly specified)	nt	nt	3%	-12%	-61*
Cc1cc2oc(C(=O)N(Cc3ccccc3F)C3CCS(=O)(=O)C3)c(C)c2cc1Cl (stereo unspecified)	?	18%	nt	nt	-6
Cc1ccc(NC(=O)C(=O)NN=C2CCCC2)cc1C	71%	3%	13%	-14%	-104*
c1sc2[n+](c1C13CC4CC(CC(C4)C1)C3)CCS2	?	-1%	1%	-5%	-64*
O=C(NCC1CCC2(CCN(Cc3cccc4ncccc34)CC2)O1)c1ccccc1 (stereo unspecified)	0%	nt	nt	nt	nt
CCN1CCN(CCCNC(=O)c2cc3c(s2)-c2ccccc2OC3)CC1	9%	-12%	7.1µM*	29%	-108*!
COc1ccccc1CNc1cc(C)nc2nc(-c3ccc(C)cc3)nn12	0%	5%	nt	nt	17
Cc1c2cnn(CC(=O)N3CCCCC3)c(=O)c2c(C)n1Cc1ccc(Cl)cc1	-25%	0%	nt	nt	-6
O=C(/C=C/c1cccc(F)c1)NC1CCN(Cc2ccccc2)CC1	-16%	-12%	-23%	-14%	-63*
COc1ccc(Br)cc1/C(C)=N/NC1=NCCN1	?	2%	?	-33%	?
COC(=O)C1=C(c2ccccc2OCc2ccccc2)C[C@@H]2CC[C@H]1N2C(=O)NCc1ccc(Cl)cc1	0%	-1%	11µM*	-14%	-13
COc1ccc(C(C(=O)NC2CCCC2)N(CCC(C)C)C(=O)CCC(=O)Nc2cc(C)on2)cc1 (stereo unspecified)	5%	1%	-5%	57%	-22
CCc1noc(-c2ccc(N3CCCCC3)c([N+](=O)[O-])c2)n1	7%	24%	nt	nt	76
COc1ccc(N2CCN(c3ncnc4c3cnn4-c3ccc(C)cc3C)CC2)cc1	?	-9%	10%	-9%	-36
O=C(OCc1ccccc1)N1CCC2CC1c1ccc(Cl)cc12 (stereo unspecified)	24%	nt	nt	nt	-7
O=C(c1ccc2c(c1)OCO2)N1CCOc2ccc(CN3CCC(Oc4cccnc4)CC3)cc2C1	-13%	nt	nt	nt	nt
SMILES	FMDV antiviral	AmpC inh detg	HCV inhibitor	AmpC inh no detg	HCMV inh
Cc1ccc2c(c1)Oc1ccc(NC(=O)CCCl)cc1C(=O)N2	-6%	?	?	20µM*	-90*
COC(C/C=C/C(=O)[C@H](C)OCc1ccccc1)OC	35µM*	nt	1%[8.37 µM]	nt	nt
O=[N+]([O-])c1cccc(-c2ccc(/C=N/NC(=S)NCc3ccco3)o2)c1	-28%	-4%	?	8.9µM*	-20
Cc1ccc(-c2nnc(N3CCOCC3)c3ccccc23)cc1S(=O)(=O)NCC1CCCO1 (stereo unspecified)	-15%	-3%	-6%	98%	-95*
CCC(C)c1ccc(C(CC)NC(=O)C2CCCO2)cc1 (stereo unspecified)	?	-4%	10µM*	37%	-37
CN(C)c1ccc(C(=O)N[C@H]2CC[C@@]34CCCN3C(=O)CCC[C@H]4[C@H]2Cc2ccccc2)cc1	nt	nt	nt	nt	-32
COc1ccc2c(c1)[C@H]1[C@H](CO2)[C@H](c2ccccc2)[C@]2(C)C(=O)Nc3cc(Cl)ccc3C(=O)N12	0%	-2%	?	-18%	nt
COc1ccccc1C(=O)c1cc2ccc(O)cc2oc1=O	7%	-11%	30%	-32%	-62*
CCc1ccc(NC(=S)/N=C(\N)Nc2nc(C)c3cc(CC)ccc3n2)cc1	?	-7%	16µM*	-43%	-28
Cc1cccc(C(=O)NCc2cn3cccc(C)c3n2)c1	-11%	12%	nt	nt	9
Clc1nc(NCc2ccco2)nc(N2CCCCC2)n1	-15%	1%	-19%	-16%	-36
Cn1c(=O)oc2cc(S(=O)(=O)N3CCC(C(=O)N4CC=C(c5ccccc5)CC4)CC3)ccc21	-21%	?	-8%	73%	-73*
Cc1ccc(N=Cc2c(O)ccc3ccccc23)cc1F	0%	?	-10%	-16%	-16
COCc1nnc(NC(=O)c2ccc(S(=O)(=O)N3CCCCCC3)cc2)o1	-15%	-11%	-7%	-15%	-12
O=C1N/C(=C/c2ccc(N3CCOCC3)o2)C(=O)N1c1cccc(Cl)c1	-17%	-1%	?	-17%[2.29 µM]	-100*
CC(=O)Nc1ccccc1-c1nc(CNC(=O)c2ccc(C)cc2)c(C)o1	12%	nt	nt	nt	nt
O=C(NCc1cccnc1)c1ccc([N+](=O)[O-])o1	-1%	7%	?	-5%	-85*
O=C(COC(=O)c1cc([N+](=O)[O-])ccc1NCCO)Nc1cccc(S(=O)(=O)N2CCCC2)c1	0%	?	?	32µM*	-1
CN(C)CCCN(C(=O)c1ccc2c(c1)CCCC2)c1nc2ccc(Cl)cc2s1	28µM*	-11%	7.9µM*	191%	-79*
Cc1ccc(C(=O)Nc2ccc3c(c2)CCC3)cc1S(=O)(=O)N1CCOCC1	23%	?	?	0%	-62*
CCOc1ccc2c(c1)C(C)=CC(C)(C)N2S(=O)(=O)c1ccc(C)cc1	-10%	0%	-19%	-9%	-79*
